Drawing on ChEMBL document CHEMBL3988442, “University of Dundee, Small-Polar-MMV Screening Library” (2021), this text covers Percent Effect for 40 compounds.

This assay has as its target Shiga toxin 2 (Escherichia coli O157:H7) (UniProt P09385+P09386). As to the kind of experiment: E. coli 0.157:H7 Shiga Toxin SOP - stx2 screening assay. The assay is classed as functional. On the set-up: scale not given: direction of the effect not stated beside the values. The note with it: 30 µM.
As for `CN(C)C(=O)N1CCN(Cc2nnc(C(C)(C)C)o2)CC1`, the Percent Effect turned out to be 3.28%. As for `Cn1ncc2c(=O)[nH]c(CN3CCCC3CC3CCCCC3)nc21` (stereo not given), the figure is 22.5%. For the compound `Cc1nc(C)n(CC2CCCN(Cc3cccc(C#N)c3)C2)n1` (stereo not given), the Percent Effect stood at 25.5%. Turning to `CCc1nc(CCNC(=O)NC2CC2)sc1C`, the Percent Effect is -0.181%.

For `O=c1c2ccccc2nc2n1C(CSc1ccc(Cl)cc1Cl)CN2` (stereo not given), the Percent Effect came to 9.69%. The value for `O=C(Cn1nc2c(cc1=O)CSCC2)NC(Cc1ccccc1)C(=O)O` (stereo not given) was -19.5%; that for `O=C(CC1CCCC1)N1C[C@@H]2CCN(c3cccnc3)C[C@@H]2C1` was -5.1%; that for `Cc1cc(CN2CCOC(CN(C)c3cccnn3)C2)no1` (stereo not given) was 18.5%. The value for `O=C(NCCn1ccnc1)c1ccn(-c2cccc(F)c2)n1` was 0.0864%; that for `CC(C)c1nc(C2CCCN(C(=O)c3ccc4[nH]cnc4c3)C2)no1` (stereo not given) was 0.178%; that for `Cc1noc(C2CCCCN2C(=O)NC2CCCC2)n1` (stereo not given) was -14.7%. `COC1COC2(CCN(Cc3ccccc3Cl)CC2)C1` (stereo not given): the Percent Effect was -11.8%. The value for `Cc1cc(C)n(CC2CN(CC(=O)Nc3nncs3)CCO2)n1` (stereo not given) was 9.91%; that for `Cc1cc2ccccc2n1CCC(=O)NCc1ncc[nH]1` was 4.66%. As for `CCn1cnnc1CNC(=O)N1CCN(c2cccc(OC)c2)CC1`, the figure is -10.2%. The value for `COCCN1C(=O)CCC12CCN(C(=O)CC1CC1)CC2` was 0.89%; that for `CS(=O)(=O)N1CCC(c2nnc3ccc(C(=O)N4CCCC4)cn23)C1` (stereo not given) was -10.4%; that for `CCc1nc(CN(C)C2CCN(CCn3cc(C#N)cn3)C2)no1` (stereo not given) was 9.46%. Regarding `Cc1ccccc1C(=O)N1CCC(n2nnc3cc(F)ccc32)CC1`, the Percent Effect was -1.06%. Take `Cc1nc(C)n(C2CCCN(C(=O)CCCOc3ccccc3)C2)n1` (stereo not given): the Percent Effect turned out to be 3.84%. The value for `CCNC(=O)CCN1CCC(c2cc(N3CCOCC3)nc(C)n2)CC1` was -10.2%; that for `CCOc1nnc(CN(C)CC2CCCN2c2cccnn2)s1` (stereo not given) was -14.4%. As for `O=C(c1cnc(-c2ccco2)s1)N1CCCC1Cn1cccn1` (stereo not given), the figure is -4.37%; as for `CCn1cc(CN2CCCn3nc(CNC(=O)C4CCC4)cc3C2)cn1`, -31%. Take `CCc1c(C)nc2n(c1=O)CC(C(=O)Nc1ccccc1F)CS2` (stereo not given): the Percent Effect was -4.39%. As for `Cc1cc2c(cc1C)C(NCc1nnc3n1CCCCC3)CCCO2` (stereo not given), the figure is -2.95%; as for `O=C(Cc1ccccc1)N1CCC2(CC(=O)N(c3cccc(F)c3)C2)C1` (stereo not given), 10.2%. As for `COc1ccc(CN2CCC3(CC2)NC(=O)CC3c2ccncc2)cc1` (stereo not given), the Percent Effect came to 9.6%.

`Cc1ccc(N(C)C2CCN(C(=O)c3ccsc3)CC2)nn1`: the Percent Effect came to 1.6%. As for `O=C(CN1CCCC(Cn2cncn2)C1)NCc1ccco1` (stereo not given), the figure is 14.2%. As for `Cc1ccc(OCCCNC(=O)NC(C)c2nncn2C)cc1` (stereo not given), the figure is 7.34%; as for `CN(Cc1ccsc1)C(=O)CN1CCCC1Cn1cccn1` (stereo not given), -9.42%; as for `COc1ccc(CC(=O)N2CCCC2Cn2cccn2)cc1F` (stereo not given), 15.1%.

With `CC(C)[C@H](NC(=O)NC1CCS(=O)(=O)C1)C(=O)NCc1ccccc1Cl` (stereo not given in full), the Percent Effect was -30%. The value for `Cc1cc(=O)n(CC(=O)Nc2ccc(C(N)=O)cc2)nc1C` was -33%.

Consider `CCc1nc(CN2CCCC(NCc3cc(C)no3)C2)no1` (stereo not given), for which the Percent Effect was found to be 9.82%. Regarding `Cc1cc(CN2CCN(C(C)c3nc(C4CC4)no3)CC2)no1` (stereo not given), the Percent Effect is -2.55%.

Consider `CS(=O)(=O)c1ccccc1C(=O)NCC1Cc2ccccc2O1` (stereo not given), for which the Percent Effect was -13%.

For the compound `NC(=O)C1(CCCc2cccnc2)CCCN(c2ncccn2)C1` (stereo not given), the Percent Effect is -4.97%. The value for `CCSCCNC(=O)C(c1cccc(F)c1)N(C)C` (stereo not given) was 12.8%.
